Measured values from PubChem BioAssay AID1159580 (chemical genetic matrix, 2015).
Hit rate of the full screen: of about 5,500 compounds, about 2,000 (36%) were called active. Not shown: some 18% with an inconclusive outcome. Cut-off read from the data, not from the text of the source: active = normalized growth mostly below about 0.91 (no sharp cut-off); inconclusive = no clear call, values can overlap the other calls; inactive = mostly above about 0.92. Some of the results follow.

Assay: chemical genetic growth profiling, strain panel (AID 1159580);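 note: tested at 20 µM; growth read once vehicle control cultures reached saturation at 30 °C; 1 = growth at the plate median or of vehicle wells; lower values mean less growth of the strain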
Settings: growth OD

Measured: normalized growth

O=[N+]([O-])c1ccc(O)c([N+](=O)[O-])c1
inactive: S. cerevisiae deletion strains, locus YLR039C, strain RIC1, stronger effect = lower value 0.841 | S. cerevisiae deletion strains, locus YLR262C, strain YPT6, stronger effect = lower value 0.932 | S. cerevisiae deletion strains, locus YLR342W, strain FKS1 (second series), stronger effect = lower value 0.851 | S. cerevisiae deletion strains, locus YLR357W, strain rsc2, stronger effect = lower value 0.855 | S. cerevisiae deletion strains, locus YMR125W, strain sto1, stronger effect = lower value 0.898 | S. cerevisiae deletion strains, locus YMR307W, strain GAS1, stronger effect = lower value 0.819 | S. cerevisiae deletion strains, locus YNL248C, strain rpa49, stronger effect = lower value 0.937 | S. cerevisiae deletion strains, locus YOL006C, strain TOP1, stronger effect = lower value 0.9 | S. cerevisiae deletion strains, locus YOL012C, strain htz1 0.683 | S. cerevisiae deletion strains, locus YOR106W, strain vam3, stronger effect = lower value 0.87 | S. cerevisiae deletion strains, locus YOR270C, strain vph1, stronger effect = lower value 0.901
active: S. cerevisiae deletion strains, locus YKL009W, strain mrt4, stronger effect = lower value 0.249 | S. cerevisiae deletion strains, locus YKL068W, stronger effect = lower value 0.354 | S. cerevisiae deletion strains, locus YKL085W, strain MDH1 (second series), stronger effect = lower value 0.192 | S. cerevisiae deletion strains, locus YKL085W, strain MDH1, stronger effect = lower value 0.192 | S. cerevisiae deletion strains, locus YKL160W, strain elf1, stronger effect = lower value 0.87 | S. cerevisiae deletion strains, locus YKL190W, strain CNB1, stronger effect = lower value 0.795 | S. cerevisiae deletion strains, locus YKR001C, strain vps1, stronger effect = lower value 0.691 | S. cerevisiae deletion strains, locus YKR026C, strain gcn3, stronger effect = lower value 0.77 | S. cerevisiae deletion strains, locus YKR091W, strain srl3, stronger effect = lower value 0.808 | S. cerevisiae deletion strains, locus YLL001W, strain dnm1, stronger effect = lower value 0.793 | S. cerevisiae deletion strains, locus YLL026W, stronger effect = lower value 0.816 | S. cerevisiae deletion strains, locus YLL041C, strain sdh2, stronger effect = lower value 0.82 | S. cerevisiae deletion strains, locus YLR027C, strain aat2, stronger effect = lower value 0.819 | S. cerevisiae deletion strains, locus YLR058C, strain SHM2, stronger effect = lower value 0.802 | S. cerevisiae deletion strains, locus YLR102C, strain apc9, stronger effect = lower value 0.691 | S. cerevisiae deletion strains, locus YLR113W, strain HOG1, stronger effect = lower value 0.214 | S. cerevisiae deletion strains, locus YLR221C, strain rsa3, stronger effect = lower value 0.786 | S. cerevisiae deletion strains, locus YLR258W, strain gsy2, stronger effect = lower value 0.843 | S. cerevisiae deletion strains, locus YLR262C, strain YPT6 (second series), stronger effect = lower value 0.833 | S. cerevisiae deletion strains, locus YLR268W, strain sec22, stronger effect = lower value 0.736 | S. cerevisiae deletion strains, locus YLR320W, strain mms22, stronger effect = lower value 0.807 | S. cerevisiae deletion strains, locus YLR330W, strain CHS5, stronger effect = lower value 0.733 | S. cerevisiae deletion strains, locus YLR342W, strain FKS1, stronger effect = lower value 0.855 | S. cerevisiae deletion strains, locus YLR370C, strain arc18, stronger effect = lower value 0.814 | S. cerevisiae deletion strains, locus YLR371W, strain rom2, stronger effect = lower value 0.718 | S. cerevisiae deletion strains, locus YLR384C, strain iki3, stronger effect = lower value 0.798 | S. cerevisiae deletion strains, locus YLR418C, strain cdc73, stronger effect = lower value 0.661 | S. cerevisiae deletion strains, locus YML016C, strain PPZ1, stronger effect = lower value 0.79 | S. cerevisiae deletion strains, locus YML032C, strain rad52, stronger effect = lower value 0.697 | S. cerevisiae deletion strains, locus YML120C, strain ndi1, stronger effect = lower value 0.781 | S. cerevisiae deletion strains, locus YML124C, strain tub3, stronger effect = lower value 0.701 | S. cerevisiae deletion strains, locus YMR058W, strain fet3, stronger effect = lower value 0.793 | S. cerevisiae deletion strains, locus YMR078C, strain ctf18, stronger effect = lower value 0.68 | S. cerevisiae deletion strains, locus YMR129W, stronger effect = lower value 0.77 | S. cerevisiae deletion strains, locus YMR205C, strain PFK2, stronger effect = lower value 0.852 | S. cerevisiae deletion strains, locus YMR223W, strain ubp8, stronger effect = lower value 0.776 | S. cerevisiae deletion strains, locus YMR231W, strain pep5, stronger effect = lower value 0.761 | S. cerevisiae deletion strains, locus YMR263W, strain SAP30, stronger effect = lower value 0.783 | S. cerevisiae deletion strains, locus YNL067W, strain RPL9B, stronger effect = lower value 0.779 | S. cerevisiae deletion strains, locus YNL071W, strain lat1, stronger effect = lower value 0.826 | S. cerevisiae deletion strains, locus YNL128W, strain TEP1, stronger effect = lower value 0.842 | S. cerevisiae deletion strains, locus YNL153C, strain GIM3, stronger effect = lower value 0.786 | S. cerevisiae deletion strains, locus YNL183C, strain NPR1, stronger effect = lower value 0.179 | S. cerevisiae deletion strains, locus YNL209W, strain ssb2, stronger effect = lower value 0.829 | S. cerevisiae deletion strains, locus YNL233W, strain BNI4, stronger effect = lower value 0.75 | S. cerevisiae deletion strains, locus YNL250W, strain rad50, stronger effect = lower value 0.265 | S. cerevisiae deletion strains, locus YNL271C, strain bni1, stronger effect = lower value 0.31 | S. cerevisiae deletion strains, locus YNL298W, strain CLA4, stronger effect = lower value 0.251 | S. cerevisiae deletion strains, locus YNL307C, strain MCK1, stronger effect = lower value 0.635 | S. cerevisiae deletion strains, locus YNL322C, strain KRE1 (second series), stronger effect = lower value 0.651 | S. cerevisiae deletion strains, locus YNL322C, strain KRE1, stronger effect = lower value 0.798 | S. cerevisiae deletion strains, locus YNR049C, strain mso1, stronger effect = lower value 0.779 | S. cerevisiae deletion strains, locus YNR052C, strain pop2, stronger effect = lower value 0.728 | S. cerevisiae deletion strains, locus YOL147C, strain pex11, stronger effect = lower value 0.693 | S. cerevisiae deletion strains, locus YOR001W, strain rrp6, stronger effect = lower value 0.841 | S. cerevisiae deletion strains, locus YOR061W, strain CKA2, stronger effect = lower value 0.819 | S. cerevisiae deletion strains, locus YOR069W, strain VPS5, stronger effect = lower value 0.759 | S. cerevisiae deletion strains, locus YOR070C, strain gyp1, stronger effect = lower value 0.836 | S. cerevisiae deletion strains, locus YOR080W, strain dia2, stronger effect = lower value 0.812 | S. cerevisiae deletion strains, locus YOR083W, strain WHI5, stronger effect = lower value 0.831 | S. cerevisiae deletion strains, locus YOR136W, strain idh2, stronger effect = lower value 0.845 | S. cerevisiae deletion strains, locus YOR144C, strain elg1, stronger effect = lower value 0.709 | S. cerevisiae deletion strains, locus YOR184W, strain ser1, stronger effect = lower value 0.799 | S. cerevisiae deletion strains, locus YOR231W, strain MKK1, stronger effect = lower value 0.266 | S. cerevisiae deletion strains, locus YOR265W, strain rbl2, stronger effect = lower value 0.832 | S. cerevisiae deletion strains, locus YOR290C, strain snf2, stronger effect = lower value 0.826 | S. cerevisiae deletion strains, locus YOR316C, strain cot1, stronger effect = lower value 0.726 | S. cerevisiae deletion strains, locus YPL051W, strain arl3, stronger effect = lower value 0.843 | S. cerevisiae deletion strains, locus YPL055C, strain LGE1, stronger effect = lower value 0.753 | S. cerevisiae deletion strains, locus YPL078C, strain atp4, stronger effect = lower value 0.737 | S. cerevisiae deletion strains, locus YPL106C, strain sse1, stronger effect = lower value 0.736 | S. cerevisiae deletion strains, locus YPL240C, strain hsp82, stronger effect = lower value 0.813 | S. cerevisiae deletion strains, locus YPL241C, strain CIN2, stronger effect = lower value 0.812 | S. cerevisiae deletion strains, locus YPL256C, strain CLN2, stronger effect = lower value 0.256 | S. cerevisiae deletion strains, locus YPR119W, strain clb2, stronger effect = lower value 0.697 | S. cerevisiae deletion strains, locus YPR141C, strain kar3, stronger effect = lower value 0.309 | S. cerevisiae deletion strains, locus YPR163C, strain tif3, stronger effect = lower value 0.656 | S. cerevisiae deletion strains, locus YPR167C, strain met16, stronger effect = lower value 0.719 | S. cerevisiae deletion strains, strain wtn01, stronger effect = lower value 0.755 | S. cerevisiae strains, strain wild type, stronger effect = lower value 0.799
